# From the supplement of paper PMC7156485
# Values joined by “and” are separate entries in the source; they are usually repeats but may differ in a detail not shown here. Identical values can stand only once. ± gives the standard deviation of the averaged measurements.
# What was measured:
# Settings in all cases: concentration: 10 µM; 24 h
# HCC1569 [1] = experiment: cell number relative to DMSO (% of DMSO); higher = more cells (less growth inhibition / toxicity)
# Outline: (§1)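 HCC1569 and TDF cells were seeded at 800 per well in 384-well plates in RPMI with 10% FBS and treated with compounds at 10 µM for 24 h at 37 °C, in triplicate. After fixation in 3.7% formaldehyde, cells were stained with a rabbit anti-H1.0 antibody, an AlexaFluor 647 secondary and DAPI, and six fields per well were imaged at ×10. H1.0 nuclear intensity or cell number is given as percent of the plate control, using the median of replicates, with HCC1569 values smoothed for positional effects.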
# TDF [2] = experiment: as above
# Outline: as §1
# TDF [3] = experiment: H1.0 immunofluorescence intensity relative to DMSO (% of DMSO); higher = stronger H1.0 induction, active = 120 or more
# Outline: as §1
# HCC1569 [4] = experiment: H1.0 immunofluorescence intensity relative to DMSO (% of DMSO); higher = stronger H1.0 induction, active = 140 or more
# Outline: as §1
# 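For H1.0 immunofluorescence intensity relative to DMSO in this document: TDF is a line of transformed human dermal fibroblasts of mesenchymal origin.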
# 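For cell number relative to DMSO in this document: TDF denotes transformed human dermal fibroblasts of mesenchymal origin.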
Compound,cell number (HCC1569 [1]),cell number (TDF [2]),H1.0 immunofluorescence intensity (TDF [3]),H1.0 immunofluorescence intensity (HCC1569 [4])
Cc1cc(Nc2cc(N3CCN(C)CC3)nc(Sc3ccc(NC(=O)C4CC4)cc3)n2)n[nH]1 [Tozasertib],70.4,46.5,99.2 (inactive),156 (active)
Clc1ccccc1C(c1ccccc1)(c1ccccc1)n1ccnc1 [Clotrimazole],75.1,69.1,104 (inactive),108 (inactive)
CC1=CCC(C)(C)C=CC(=O)C(C)=CCC1 [Zerumbone],87.7,89.7,104 (inactive),121 (inactive)
CC(C)C[C@H](NC(=O)C(O)[C@H](N)Cc1ccc([N+](=O)[O-])cc1)C(=O)O.Cl (stereo partly drawn),104,104,95.3 (inactive),93.9 (inactive)
Cl.NC(N)=NC(=O)c1nc(Cl)c(N)nc1N [Amiloride hydrochloride],99.3,100,97.6 (inactive),96.9 (inactive)
NC(=O)C(=O)[O-].[Na+] [Sodium Oxamate],102,105,94 (inactive),93.5 (inactive)
CCCC1OC2CC3C4CCC5=CC(=O)C=CC5(C)C4C(O)CC3(C)C2(C(=O)CO)O1 (stereo not drawn) [Budesonide],97.2,94.1,82 (inactive),96.4 (inactive)
"Cl.FC(F)(F)c1cc(COC2CCCNC2c2ccccc2)cc(C(F)(F)F)c1 [L-733,060 hydrochloride]",91.2,91.3,108 (inactive),118 (inactive)
CC(Nc1nc(N2CCCC2)nc2ccccc12)c1ccccc1 (stereo not drawn) [N-(1-phenylethyl)-N-[2-(1-pyrrolidinyl)-4-quinazolinyl]amine],83.8,75.1,123 (active),120 (inactive)
CCC=CCC=CCC=CCCCCCCCCCC(=O)O [Eicosatrienoic acid],101 ± 2.8,96.7 ± 14,100 (inactive),99.5 (inactive)
Nc1[nH]nc2nnc(-c3c(-c4ccccc4)nn4ccccc34)cc12,94.2,100,89.2 (inactive),117 (inactive)
CCCCCC(O)CCCC(=O)[O-].[Na+] (stereo not drawn) [5-hydroxydecanoic acid sodium],99.5,96,99.5 (inactive),114 (inactive)
CCC(C)n1ncn(-c2ccc(N3CCN(c4ccc(OCC5COC(Cn6cncn6)(c6ccc(Cl)cc6Cl)O5)cc4)CC3)cc2)c1=O (stereo not drawn) [Itraconazole],79.5,93,108 (inactive),149 (active)
O=C(O)c1cc(=O)cc(C(=O)O)[nH]1 [Chelidamic acid],98.8,109,90 (inactive),96.3 (inactive)
"NCCCCCCCCCCN [1,10-Diaminodecane]",101,98.7,89.4 (inactive),88.5 (inactive)
NC(N)=Nc1nc(CSCCC(N)=NS(N)(=O)=O)cs1,103,110,91.1 (inactive),108 (inactive)
"O=C(O)[C@H]1C[C@H](C(=O)O)N1 (relative stereo) [trans-Azetidine-2,4-dicarboxylic acid]",95.1,106,91.5 (inactive),90.5 (inactive)
"OC1C=CC(Br)C(O)C1O (mixture of isomers) [6-Bromo-4-cyclohexene-1,2,3-triol Mixed Isomers]",99.9,105,97.5 (inactive),112 (inactive)
"CCCCCC=CCC1OC1CC=CCC=CCCCC(=O)O (stereo not drawn) [11,12-Epoxyeicosatrienoic acid]",104,110,93.8 (inactive),97.7 (inactive)
CCN(CC)CC#CCOC(=O)C(O)(c1ccccc1)C1CCCCC1.Cl (stereo not drawn) [Oxybutynin Chloride],101,101,94.5 (inactive),97.4 (inactive)
CCC1OC(=O)C(C)C(OC2CC(C)(OC)C(O)C(C)O2)C(C)C(OC2OC(C)CC(N(C)C)C2O)C(C)(OC)CC(C)C(=O)C(C)C(O)C1(C)O (stereo not drawn) [Clarithromycin],98.4,93,94.3 (inactive),94.6 (inactive)
"Cc1cc2cc3c(C)cc(=O)oc3c(C)c2o1 [4,5',8-Trimethylpsoralen]",97.9,102,97.2 (inactive),87.5 (inactive)
CCCCOC(=O)NC(=O)C1c2ccccc2Oc2ccccc21 [butyl 9H-xanthen-9-ylcarbonylcarbamate],102,106,90.1 (inactive),107 (inactive)
CCCNC(=O)NS(=O)(=O)c1ccc(Cl)cc1 [Chlorpropamide],101,96.2,93.2 (inactive),91.2 (inactive)

Compound,cell number (HCC1569 [1]),cell number (TDF [2]),H1.0 immunofluorescence intensity (TDF [3]),H1.0 immunofluorescence intensity (HCC1569 [4])
CCOc1ccc(C(Nc2ccccn2)c2ccc3ccc(C)nc3c2O)cc1C (stereo not drawn),87.7,84.1,94.8 (inactive),115 (inactive)
CCc1ccc(CCOc2ccc(CC3SC(=O)NC3=O)cc2)nc1 (stereo not drawn) [Pioglitazone],102,105,94.2 (inactive),102 (inactive)
O=c1cc(-c2ccccc2)oc2cc(O)c(O)c(O)c12 [Baicalein],98.9 ± 2.6,92.95 ± 0.67,93.3 (inactive),99.6 (inactive)
CC(C)(C)NCC(O)c1ccc(O)c(CO)c1.CC(C)(C)NCC(O)c1ccc(O)c(CO)c1.O=S(=O)(O)O (stereo not drawn) [Salbutamol hemisulfate],99.9,103,84.9 (inactive),106 (inactive)
O=C1CC(c2ccc(O)c(O)c2)Oc2cc(OC3OC(CO)C(O)C(O)C3O)cc(O)c21 (stereo not drawn) [Eriodictyol-7-O-glucoside],101,94.3,97.7 (inactive),89.3 (inactive)
CCC1C(=O)OCC1Cc1cncn1C.Cl (stereo not drawn) [Pilocarpine.HCl],102 ± 2.4,94.48 ± 0.24,97.6 (inactive),102 (inactive)
O=C(Nc1cc(C(=O)Nc2ccc(S(=O)(=O)[O-])cc2S(=O)(=O)[O-])cc(C(=O)Nc2ccc(S(=O)(=O)[O-])cc2S(=O)(=O)[O-])c1)Nc1cc(C(=O)Nc2ccc(S(=O)(=O)[O-])cc2S(=O)(=O)[O-])cc(C(=O)Nc2ccc(S(=O)(=O)[O-])cc2S(=O)(=O)[O-])c1.[Na+].[Na+].[Na+].[Na+].[Na+] [NF449 octasodium salt],97.4,92.8,89.6 (inactive),108 (inactive)
CN1CCC(=C2c3ccccc3CC(=O)c3sccc32)CC1.O=C(O)C=CC(=O)O [Ketotifen fumarate],101,99.6,91.6 (inactive),98.7 (inactive)
COC1=C2CC(C)=c3c(C(C)=O)c(OC)c(O)c4c3c2c2c(cc(OC)c3c(OC)cc(O)c4c32)C(=O)C1=O [Hypocrellin B],101,95,97.1 (inactive),93.7 (inactive)
N=C1Sc2ccccc2C2=NCCCN12,100,99.9,91.9 (inactive),112 (inactive)
O=C1c2c(O)cc(O)cc2OC(c2ccc(O)c(O)c2)C1O (racemic),108,109,87.5 (inactive),103 (inactive)
COc1cccc(-c2cc(=O)c3ccccc3o2)c1N,99.7 and 100 and 98.4,105 and 103,85.6 (inactive) and 92.6 (inactive) and 87.8 (inactive),106 (inactive) and 104 (inactive)
Cl.NCC(O)C1CCCCCCC1 (stereo not drawn) [2-Cyclooctyl-2-hydroxyethylamine hydrochloride],101,103,97.1 (inactive),92.8 (inactive)
CNC(=O)C1OC(n2cnc3c(N)ncnc32)C(O)C1O (stereo not drawn) [5'-N-Methyl carboxamidoadenosine],110,110,104 (inactive),98.9 (inactive)
CS(=O)(=O)O.Cc1ccc(NC(=O)c2ccc(CN3CCN(C)CC3)cc2)cc1Nc1nccc(-c2cccnc2)n1 [Imatinib],93.4,95.8,107 (inactive),127 (inactive)
Nc1nccc(-c2c(-c3ccc(F)cc3)ncn2C2CCNCC2)n1,84.5,89.4,88.6 (inactive),143 (active)
C1CCC(C(CC2CCCCN2)C2CCCCC2)CC1.O=C(O)C=CC(=O)O (stereo not drawn),19,5.25,273 (active),117 (inactive)
CNC1C(OC2OC(CO)C(N)C(O)C2O)OC2CC(N)C(OC3C(N)CC(N)C(O)C3O)OC2C1O (stereo not drawn) [Apramycin],106,96.3,98.5 (inactive),117 (inactive)
"CCCCCC(=O)c1c(O)c(Cl)c(OC)c(Cl)c1O [1-(3,5-dichloro-2,6-dihydroxy-4-methoxyphenyl)-1-hexanone]",93.6,90,101 (inactive),120 (inactive)
O=C1Cc2c([nH]c3ccc([N+](=O)[O-])cc23)-c2ccccc2N1 [Alsterpaullone],82.4 ± 33,72.6 ± 41,92.9 (inactive),99.1 (inactive)
CCCCCCCCCC(=O)NC(CN1CCOCC1)C(O)c1ccccc1.Cl (racemic),94,91.9,105 (inactive),109 (inactive)
COc1cc2ncnc(Nc3ccc(O)cc3)c2cc1OC,100,115,89 (inactive),96.6 (inactive)
CC(C=CC1=C(C)CCCC1(C)C)=CC=CC(C)=CC(=O)O [9-cis Retinoic acid],105 ± 4.8,106 ± 5.2,87.8 (inactive),116 (inactive)
